Screening data (PubChem)
This is a sample that favours compounds with a hit; in the whole collection about 1.6% have one here.
gsp agonist: gsp mutant agonism; Potency, µM (top dose mostly 76.9 µM), actives largely listed as activators; gsp mutant cells, cAMP HTRF, 30 min; 340,000 tested, 0.13% active; active = well fitted activation curve with a large enough effect; inconclusive = small, poorly fitted or top-dose-only effect, or another doubt; inactive = no such curve, though single readings can be large or run the other way; cell line not stated here;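 also: phosphodiesterase inhibitor Ro 20-1724 added with compounds to block cAMP breakdown; nearly all actives have a fitted effect of over 60% in size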
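Cells in DMEM/10% FBS with G418 were pretreated with compounds in DMSO plus […] (300 uM stock) for 30 min at 37C. cAMP was measured by HTRF (cAMP-d2 plus anti-cAMP antibody-K) after 30 min at room temperature.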
FBPA coupling cs: counter-screen for Giardia aldolase inhibitors: coupling enzyme system. coupling enzyme system counterscreen, AmpLite Red fluorescence. activity change, negative = inhibition, % at 58.2 µM, hits read low. 290,000 tested, 0.67% active; in the data active = activity change below about -30%
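Counterscreen lacking aldolase: glyceraldehyde-3-phosphate coupling-enzyme reagent preincubated 10 min at RT with compound (at 57.5 uM final), then substrate/coupling system with AmpLite Red added; fluorescence read at 525/598 nm after 20 min RT.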
Giardia killer: Giardia lamblia killing; activity change, % at 7.66 µM, hits read low; 340,000 tested, 0.15% active; Giardia lamblia trophozoite viability; in the data active = activity change below about -80%; inconclusive = between about -30% and that limit;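 also: parasites exposed to compound for two days anaerobically before the ATP read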
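Trophozoite viability was measured as ATP-dependent luminescence, read 15-30 min after reagent addition. Before that, parasites at 100 cells/well were exposed to compounds for 48 h, anaerobically, at 37 deg C.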
gsp antag: antagonists of gsp mutant (McCune-Albright syndrome); gsp-mutant cells, cAMP HTRF, 30 min; 340,000 tested, 0.4% active; Potency, µM (doses to about 76.9 µM), usual class: inhibitors; AID 624288; calls by dose curve; cell line not stated here;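 also: intracellular cAMP measured with PDE inhibitor Ro 20-1724 present during compound exposure; nearly all actives have a fitted effect of over 65% in size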
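HTRF cAMP read-out (cAMP-d2 plus anti-cAMP antibody-K in lysis buffer, 30 min RT). Before lysis, cells are exposed to compounds with […] for 30 min at 37C in DPBS containing Ca/Mg, BSA and Tween 20.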
RXFP1 ag: activates the human relaxin receptor RXFP1. 370,000 tested, 0.3% active. HEK293T-RXFP1 cAMP TR-FRET, 30 min; response scale: percent of porcine relaxin response, buffer zero. Potency, µM (titrated, usually from 57.5 µM), usual class: activators; active = well fitted activation curve with a large enough effect; inconclusive = small, poorly fitted or top-dose-only effect; also: nearly all actives have a fitted effect of over 60% in size
Target sequence (Q9HBX9 whole entry, looked up): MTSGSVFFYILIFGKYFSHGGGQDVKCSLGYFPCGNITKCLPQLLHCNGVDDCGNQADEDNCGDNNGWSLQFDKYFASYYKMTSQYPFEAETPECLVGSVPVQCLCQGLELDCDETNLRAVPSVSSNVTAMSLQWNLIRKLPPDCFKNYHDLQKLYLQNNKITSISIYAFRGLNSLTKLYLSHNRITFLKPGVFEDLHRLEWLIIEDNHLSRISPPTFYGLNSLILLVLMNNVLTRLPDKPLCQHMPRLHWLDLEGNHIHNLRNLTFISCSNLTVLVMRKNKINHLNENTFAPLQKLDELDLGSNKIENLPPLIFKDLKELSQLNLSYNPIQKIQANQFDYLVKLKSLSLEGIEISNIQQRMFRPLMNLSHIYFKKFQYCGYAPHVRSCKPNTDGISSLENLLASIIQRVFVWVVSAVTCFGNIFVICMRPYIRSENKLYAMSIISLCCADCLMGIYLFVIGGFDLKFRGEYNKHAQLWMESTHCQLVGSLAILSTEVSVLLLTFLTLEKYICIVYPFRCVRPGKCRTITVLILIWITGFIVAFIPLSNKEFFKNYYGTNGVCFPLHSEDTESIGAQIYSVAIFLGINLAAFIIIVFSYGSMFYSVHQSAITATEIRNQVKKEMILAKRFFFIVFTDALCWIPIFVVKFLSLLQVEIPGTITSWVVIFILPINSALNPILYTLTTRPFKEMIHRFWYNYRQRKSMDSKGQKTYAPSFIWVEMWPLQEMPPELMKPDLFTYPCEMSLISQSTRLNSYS
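Agonist response is measured as cAMP accumulation in an RXFP1-transfected HEK293T line under PDE4 inhibition. Values are scaled between buffer-only and 29 nM porcine relaxin, and EC50s come from standard Hill equation fits.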
RXFP1 antag: antagonists of human relaxin receptor RXFP1 | 350,000 tested, 0.59% active | activity change, negative = inhibition, % at 57.5 µM | HEK293-RXFP1, relaxin-stimulated cAMP HTRF, 30 min; active compounds read low;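 active = activity change of -60% or lower, but not beyond a set lower limit; inconclusive = change between -60% and -40%, or beyond the set limit; inactive = change above -40%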
A number is an active result; – = inactive; ? = inconclusive; · = not tested or not shown; [ ] = dose if it differs, or a comment.

SMILES	gsp agonist	FBPA coupling cs	Giardia killer	gsp antag	RXFP1 ag	RXFP1 antag
Clc1cccc(-n2ncc3c(NC4CCCCC4)ncnc32)c1	·	·	·	·	–	-70
O=[N+]([O-])c1ccc2nc(/C=C/c3ccc(Cl)cc3)[nH]c2c1	–	–	–	35.5µM	–	–
CCOc1ccc(CCNC(=O)CCCn2c(=O)c3cccn3c3ccccc32)cc1	·	·	·	·	?	–
Cc1ccc(C(C(=O)NCC2CCCO2)N(C(=O)c2snc(C(N)=O)c2N)c2ccc(C)c(C)c2)o1 (stereo not given)	–[15.4 µM]	–	–	–	–	-76.3
Cc1cccc(N(C)C(=S)Oc2ccc3c(c2)CCC3)c1	·	·	·	·	·	-62.8
CCCCn1c(=O)[nH]c(=O)c2c1nc(-c1ccsc1)n2Cc1ccccc1	–	–	–	–	–	–
Cc1cc(Cl)ccc1OCC(=O)N(Cc1ccco1)Cc1ccccc1F	·	·	·	·	–	-61.1
COc1cc(-c2cc(OC)c3c(C)oc(C)c3c(=O)c2)ccc1OC(=O)c1ccccc1F	·	·	·	·	–	-68
Cc1ccc(NC(=O)c2ccc(C)c(S(=O)(=O)N3CCCCCC3)c2)cc1	·	·	·	·	–	·
C#CCn1c(=O)c2c(nc(/C=C/c3cccc(OC)c3)n2C)n(CCCOP(=O)(O)O)c1=O	·	–	·	·	·	·
CC(O)CNCCCOc1ccc(Cl)cc1C(C)(C)C (stereo not given)	–[15.4 µM]	–	–	–	–	-61.5
O=S(=O)(c1cccc(Cl)c1)N1CCN(c2nc(-c3cccs3)nc3ccccc23)CC1	·	·	–	·	·	·
CCCCn1c(=O)[nH]c(=O)c2c1nc(CN1C(=O)c3ccccc3S1(=O)=O)n2CCC	–	–	–	–	–	–
O=C(Nc1ccc(N2CCN(C(=O)c3cccs3)CC2)cc1)c1ccc(F)cc1	–	–	–	–	–	-66
Cc1ccsc1CN(Cc1ccco1)C(=O)c1ccc(Cl)cc1	·	·	·	·	–	-74.4
CCOc1ccc(NC(=O)c2cnn3c2NC(C)=C(C(=O)Nc2ccc(Cl)cc2)C3c2ccc(OC)c(OC)c2)cc1 (stereo not given)	·	·	·	·	–	–
CC(C)c1nn2c(=O)cc(COC(=O)c3ccco3)nc2s1	·	·	·	·	–	·
CCC(=O)OCCNc1cc(Sc2nc3ccccc3s2)c2nonc2c1[N+](=O)[O-]	–	–	–	–	–	–
CC(=O)C1=C(c2ccc(Br)cc2)C(=O)c2ccccc2C1=O	–[15.4 µM]	-69.7	–	–	–	–
Cc1ccc(NS(=O)(=O)c2ccccc2Cl)c2c1CC(C)(C)O2	–	·	–	?	–	–
C[C@@H]1CN(CCCn2c3ccccc3c3ccccc32)C[C@H](C)N1	·	–	·	·	–	-97
CCOC(=O)C1=C(N)Oc2ccc3ccccc3c2C1c1cccnc1 (stereo not given)	–	–	–	32µM	–	–
Cc1ccc(Nc2nc(N/N=C/c3c[nH]c4ccccc34)nc(N3CCOCC3)n2)cc1	–[15.4 µM]	–	–	39.8µM	–	–
COC/C=C/C1=CC2=CC(=O)C(C)(OC(=O)c3cnc4ccccc4n3)C(=O)C2=CN1Cc1ccc2c(c1)OCO2 (stereo not given)	·	–	·	·	·	·
CC(C)[C@H](NC(=O)OC(C)(C)C)[C@@H](O)CC(=O)C(C)(C)C	·	–	·	·	·	·
CCCCNc1ncnc2oc(-c3ccco3)c(-c3ccco3)c12	·	·	–	·	·	·
